Among the data in PubChem BioAssay (NCI) are growth values, retold here.

About 83,000 compounds went through this panel and 20% of them were active in at least one assay; those are over-represented in the sample as a whole.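 Treatment: one concentration, 48 hours, 96-well format. Scoring: percent growth, with anything below 10 considered active.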 Values without a mark were called inactive. Activity calls are given as the source filed them.

Holding throughout (experiment): NCI-60 one-dose screen, 48 h (100 = growth as untreated, 0 = no growth, -100 = all killed)
Holding throughout (details): 10 µM unless noted

In assay [1] the test system is T-47D breast.
In assay [2] the test system is BT-549 breast.
The test system of assay [3] is MDA-MB-435 melanoma.
In assay [4] the test system is SW-620 colon.
The test system of assay [5] is MCF7 breast.
Assay [6] concerns HCT-116 colon.
For assay [7], the system named is HCC-2998 colon.
Assay [8] concerns KM12 colon.

With `COc1cc2nc(N3CCCC3)nc(NCC3CCCCC3)c2cc1OC`, the growth was -49.9% (active) in assay [1]; 42.6% in assay [2]; -72.3% (active) in assay [3]; -41.6% (active) in assay [4]; -78.8% (active) in assay [5]; -65.2% (active) in assay [6]. The growth was -60.1% (active) in assay [7] and 75.4% in assay [8].
As to `N#CCCN=Nc1c(O)[nH]c2ccc(F)cc12`, the growth in assay [1] was 96.4%; in assay [2] it was 108%; in assay [3], 96.6%; in assay [4], 98.3%; in assay [5], 93.9%; in assay [6], 95.1%. Also, the growth in assay [7] is 97.9%; in assay [8] it was 101%.
Consider `CC(=O)c1cc2c(N)c(C(=O)Nc3cccc4ccccc34)sc2nc1C`, for which the growth in assay [1] was 42.7%; in assay [2] it was 46.5%; in assay [3], -34% (active); in assay [4], 17.8%; in assay [5] it was 22.1%; in assay [6], 29.3%. The growth in assay [7] was 37.1%; in assay [8] it was 22%.
In the case of `O=C(COc1cccc(/C=C2\COc3ccc(Cl)cc3C2=O)c1)c1ccc(Cl)cc1`, the growth is 71.9% in assay [1]; 84.7% in assay [2]; 91.2% in assay [3]; 51% in assay [4]; 0.286% (active) in assay [5]; 31.1% in assay [6]. Besides, the growth in assay [7] was 129%; in assay [8], 77.1%.
Take `O=C1NC(=S)N[C@H]1CC(=O)n1cnc2ccccc21`: the growth in assay [1] was 99.6%; in assay [2] it was 102%; in assay [3], 105%; in assay [4], 97.2%; in assay [5], 68.7%; in assay [6], 104%. For the same molecule, the results for the growth in assay [7] and in assay [8] were 103% and 100%, respectively.
Take `CC1(C)CC[C@]2(C(=O)Nc3ccccn3)CC[C@]3(C)C(=CC[C@@H]4[C@@]5(C)C/C(=C/c6cccnc6)C(=O)C(C)(C)[C@@H]5CC[C@]43C)[C@H]2C1`: the growth in assay [1] was 12.8%; in assay [2], 42.2%; in assay [3], 38.3%; in assay [4], 33.9%; in assay [5] it was 11.4%; in assay [6] it was 11.4%. Besides, the growth in assay [7] was 40.4%; in assay [8] it was 40.1%.
Take `COc1ccc(C2CC(c3ccc4ccccc4c3)=NN2/C=C2\SC(=S)N(NC(=O)Cc3ccccc3Nc3c(Cl)cccc3Cl)C2=O)cc1` (stereo not given): the growth was 19.2% in assay [1]; 30% in assay [2]; -49.8% (active) in assay [3]; 22.6% in assay [4]; 22.5% in assay [5]; 18.6% in assay [6]. Also, the growth is 31.2% in assay [7] and 16% in assay [8].
On to `C=C1c2nc3ccccc3n2C=C(c2cccc(Cl)c2)N1Cc1ccc(OC)cc1`, for which the growth in assay [1] is -22.5% (active); in assay [2] it was -1.26% (active); in assay [3] it was -32.3% (active); in assay [4] it was 20.6%; in assay [5] it was 4.64% (active); in assay [6] it was 12.8%. The results for the growth in assay [7] and in assay [8] were 25.7% and 13%, respectively.
In the case of `Clc1ccc2c(NCCCCNc3nc(N4CCCCC4)nc4ccccc34)ccnc2c1`, the growth in assay [1] is -46.7% (active); in assay [2] it was 37%; in assay [3] it was -81.9% (active); in assay [4] it was -1.17% (active); in assay [5], 15.8%; in assay [6], -17.7% (active). Moreover, the growth in assay [7] is -16.5% (active); in assay [8], 19.6%.
Turning to `COc1ccc(/C=C/c2nc3ccccc3nc2/C=C/c2ccc(OC)cc2)cc1`, the growth in assay [1] was 78.1%; in assay [2] it was 104%; in assay [3] it was 88.4%; in assay [4], 92.6%; in assay [5], 80.9%; in assay [6] it was 89%. Further, the figures for the growth in assay [7] and in assay [8] were 104% and 99.6%, respectively.
For the molecule `NC(=O)c1cc(Br)ccc1NC(=O)/C=C/c1ccccc1`, the growth is 36.4% in assay [1]; 90.1% in assay [2]; -7.27% (active) in assay [3]; 29.1% in assay [4]; 19.9% in assay [5]; 38% in assay [6]. The growth in assay [7] is 64.4%; in assay [8] it was 20.7%.
Turning to `CN1CCN(Cc2ccc(NC(=O)c3cncc(C#Cc4cncn5ccnc45)c3)cc2C(F)(F)F)CC1`, the growth in assay [1] was 98.9%; in assay [2] it was 60.8%; in assay [3], 36.2%; in assay [4], 32.2%; in assay [5] it was 55.9%; in assay [6], 7.73% (active). For the same molecule, the growth in assay [7] is 47.6%; in assay [8], 19.7%.
Regarding `CCOC(=O)c1c(C)oc2ncnc(N3CCN(C(=S)Nc4ccccc4)CC3)c12`, the growth was 78.7% in assay [1]; 92.4% in assay [2]; 102% in assay [3]; 90.5% in assay [4]; 93.1% in assay [5]; 97.3% in assay [6]. In addition, the growth in assay [7] is 99.3%; in assay [8] it was 96.4%.
Consider `C[n+]1ccccc1/C=C/c1ccc2cccc(O)c2n1`, for which the growth in assay [1] was 97.6%; in assay [2], 97.6%; in assay [3], 114%; in assay [4] it was 52.1%; in assay [5] it was 97.3%; in assay [6] it was 97%. For the same molecule, the growth in assay [7] is 95.2%; in assay [8], 41.1%.
On to `CN1CCN=C1c1ccc(NC(=O)c2ccc(C(=O)Nc3ccc(C4=NCCN4C)cc3)cc2)cc1`, for which the growth is 86.7% in assay [1]; 97.5% in assay [2]; 108% in assay [3]; 102% in assay [4]; 76.5% in assay [5]; 91.1% in assay [6]. The growth in assay [7] is 112%; in assay [8] it was 98.7%.
